ELG1 genotox: inducers of genotoxicity in HEK293T ELG1-luciferase cells. Potency, µM (series often up to 46 µM), for inactives: at the top dose activity change, positive = activation, hits mostly activators. HEK293T ELG1-luciferase reporter, luminescence, 16 h. 1.3% of 330,000 active; note: % of control where 0% means no effect; nearly all actives have a fitted effect of over 60% in size
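Screening used a luciferase reporter fused to human ELG1 in HEK293T cells. Luminescence was read on a CCD plate imager after 16 hr exposure and 30 min ONE-Glo incubation.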
SMN2 splice up: SMN2 splice variant enhancement | HEK293 SMN2-luciferase splicing reporter, luminescence, 30-36 h | Potency, µM (highest dose often 46.1 µM), for the others: top-dose activity change, positive = activation, actives largely listed as activators | 2.8% of 210,000 active | AID 1458; note: % of control where 0% means no effect; nearly all actives have a fitted effect of over 55% in size
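HEK293 cells carry an SMN2 […]–luciferase reporter in which exon 7 inclusion puts luciferase in frame. Cells were plated 10-12 h before compound addition, then incubated 30-36 h at 37C. ONE-Glo luminescence was read; sodium butyrate at 4.5 mM final served as control.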
FLuc counter: inhibits or activates purified firefly luciferase, miR-21 counter-screen; P08659; purified FLuc, Km substrates, luminescence inhibition; Potency, µM (highest dose often 57.5 µM), for the others: at the top dose activity change, negative = inhibition, hits mostly inhibitors; 6.9% of 360,000 active;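 note: plate controls were vehicle for no effect and reference inhibitor for full effect; nearly all actives have a fitted effect of over 55% in size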
Target sequence (P08659 whole entry, looked up): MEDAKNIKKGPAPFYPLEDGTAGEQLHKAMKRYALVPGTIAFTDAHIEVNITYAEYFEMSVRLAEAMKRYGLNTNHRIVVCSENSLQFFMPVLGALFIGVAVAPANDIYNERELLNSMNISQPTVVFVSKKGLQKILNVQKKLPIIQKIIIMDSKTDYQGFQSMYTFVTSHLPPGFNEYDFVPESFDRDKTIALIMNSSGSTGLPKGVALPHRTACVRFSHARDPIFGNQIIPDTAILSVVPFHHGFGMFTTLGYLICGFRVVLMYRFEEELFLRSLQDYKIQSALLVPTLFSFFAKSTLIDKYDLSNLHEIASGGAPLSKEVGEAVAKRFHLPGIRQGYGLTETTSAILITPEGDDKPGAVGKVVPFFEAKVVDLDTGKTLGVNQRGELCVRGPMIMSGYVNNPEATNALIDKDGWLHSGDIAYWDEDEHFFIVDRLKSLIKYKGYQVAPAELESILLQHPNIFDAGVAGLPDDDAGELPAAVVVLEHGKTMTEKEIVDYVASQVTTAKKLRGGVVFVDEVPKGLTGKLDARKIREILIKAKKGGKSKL
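Purified P. pyralis luciferase (10nM final) with 10uM D-luciferin and 10uM ATP (Km levels) in 50mM Tris acetate pH 7.5, 10mM Mg acetate, 0.01% Tween-20, 0.05% BSA; qHTS 6-point titration, ~60 µM downward; luminescence read.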
Rab9 prom act: activates the Rab9 promoter; Potency, µM (highest dose often 9.22 µM), inactives show top-dose activation, negative = inhibition, actives largely listed as activators; Huh7 Rab9 promoter-luciferase reporter, luminescence, 24 h; AID 485297; 2.8% of 320,000 active; note: % of control where 0% means no effect; nearly all actives have a fitted effect of over 60% in size
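Cell-based reporter: Huh7 stable for Rab9 promoter-driven luciferase, plated in reduced-serum medium with 10% FBS at 1500 cells/well, compound-treated 24 h at 37 °C, luminescence read after 10 min reagent.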
Luc counter: counter-screen: inhibitors of Kinase-Glo firefly luciferase; Q27757; Kinase-Glo luciferase, ATP luminescence, 8 min; Potency, µM (series often up to 38.3 µM), inactives show at the top dose activity change, negative = inhibition, actives largely listed as inhibitors; 0.28% of 200,000 active; AID 1379; note: % is set by controls: 0 for no effect and ±100 for the full control effect; nearly all actives have a fitted effect of over 60% in size
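Recombinant Kinase-Glo luciferase, 10 uM ATP (linear range), luciferin; imidazole pH 7.2 / KCl / MgCl2 / Tween / BSA buffer; 8 min RT; luminescence.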
NPC1 prom act: activators of NPC1 promoter | Huh7 NPC1 promoter luciferase reporter, 24 h | Potency, µM (highest dose often 9.22 µM), without a hit: at the top dose activation, hits mostly activators | 2.4% of 320,000 active | AID 485313; note: % of control where 0% means no effect; nearly all actives have a fitted effect of over 60% in size
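Compounds in DMSO were transferred onto Huh7 NPC1-luciferase reporter cells pre-incubated 2 h; after 24 h at 37 °C, Amplite reagent was dispensed and luminescence recorded 10 min later.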
Active calls of the source: *; ? = inconclusive; nt = not tested or not shown; [ ] = dose if it differs, or a comment. Only some compounds are listed: those with a hit (about 7.5% of all), similar ones and a draw of the others. Calls come from the whole dose curve; as a rule, active = well fitted curve in the direction sought with a large enough effect; inconclusive = small, poorly fitted or top-dose-only effect, or another doubt; inactive = no such curve, though single readings can be large; an effect the other way counts as inactive or inconclusive. Potency is the fitted concentration of half-maximal effect.

SMILES | ELG1 genotox | SMN2 splice up | FLuc counter | Rab9 prom act | Luc counter | NPC1 prom act
COC(=O)c1c(NC(=O)c2nc(SCc3ccc(C)cc3)ncc2Cl)sc2c1CCCC2 | nt | 0% | -4% | nt | nt | nt
CCOc1ccc(/C=C/c2nc(C#N)c(N3CCN(c4ccc(OC)cc4)CC3)o2)cc1 | nt | -6% | 3% | nt | nt | nt
COc1ccc2nc(Cl)c(/C=N/Nc3ccccn3)cc2c1 | ? | ? | 0.54µM* | ? | -23% | 28%
CCc1ccc(S(=O)(=O)Nc2cccc(-c3ccc4nncn4n3)c2)s1 | 10% | -31% | 1% | -3% | 2% | -12%
CC(=O)Nc1ccc(NC(=O)CCc2nc3sc4c(c3c(=O)[nH]2)CCCC4)cc1 | 0% | nt | ? | 0% | nt | 6%
COc1ccc(-n2c(SCC(=O)c3ccc(Cl)cc3)nc3c([nH]c4ccccc43)c2=O)cc1 | nt | nt | -3% | nt | nt | nt
N#Cc1ccc2c(c1)C[C@]1(CCCCN3C(=O)c4ccccc4C3=O)Oc3cc(-c4ccccc4)oc(=O)c3[C@H]2O1 | nt | nt | 5%[11.5 µM] | -1%[1.84 µM] | nt | 1%[1.84 µM]
O=S(=O)(c1ccc(N2CCOCC2)c(Cl)c1)N1CCOCC1 | -1% | nt | -2% | -3% | nt | -1%
Cc1nnc(SCc2cccc3ccccc23)s1 | ? | nt | 24µM* | ? | nt | ?
Clc1ccsc1-c1csc(-c2cccnc2)n1 | ? | 13% | 11µM* | ? | -4% | 16%
O=C(Nc1ccc(C(=O)N2CCCC2)cc1)c1ccc2c(c1)OCO2 | ? | 16% | 15µM* | ? | 13µM* | ?
COc1ccccc1OCCCn1c(=O)sc2ccccc21 | 12% | 18% | 15µM* | 29% | -3% | 14%
Oc1nc(Nc2ccccc2)sc1/C=C1\C=Nc2ccccc21 | ? | nt | 19µM* | 2.8µM* | nt | 4µM*
Clc1cc(Cl)cc(Nc2ncnc(-n3cccc3)n2)c1 | -1% | nt | -4% | -6% | nt | 23%
Cc1ccc(Nc2c3c(nc4nncn24)CCC3)cc1C | nt | 3% | -15% | nt | nt | nt
CCCn1c2ccccc2c2cnn(CC(=O)NCC3CCN(Cc4ccccc4C)CC3)c(=O)c21 | nt | nt | -12% | nt | nt | nt
Cc1ccc(S(=O)(=O)Nc2cccc(-c3ccc4nnc(C)n4n3)c2)s1 | 21µM* | 13µM* | 2% | 1% | -1% | -12%
CC1Cc2cc(/C(O)=C3/C(=O)C(=O)N(CCCn4ccnc4)C3c3ccco3)ccc2O1 (stereo not drawn) | ? | -14% | 15µM* | 2.8µM* | 2% | ?
COc1ccc(C)c2sc(N(Cc3cccnc3)C(=O)CCc3ccccc3)nc12 | nt | nt | -2% | nt | nt | nt
Cc1[nH]c2ccccc2c1/C=N/Nc1ccccc1[N+](=O)[O-] | 14% | 1% | 17µM* | ? | -29% | 8%
COc1ccc(/C=C/C(=O)c2ccc3c4c(cccc24)CC3)cc1 | 0% | nt | 15µM* | -4% | nt | -1%
O=C(NCCc1c[nH]c2ccccc12)c1ccc2c(c1)OCO2 | ? | nt | 6.7µM* | 1.3µM* | nt | 1.1µM*
Cc1ccc(S(=O)(=O)NCCc2nnc3ccc(SCc4ccccc4C)nn23)cc1 | nt | nt | -15% | nt | nt | nt
Cn1c(=O)c(C(=O)Nc2ncccc2O)c(O)c2ccccc21 | ? | 24% | ? | ? | -4% | 3.2µM*
O=C(NC(=S)NNC(=O)c1ccccc1O)c1ccco1 | 1% | -9% | 21µM* | 1% | -3% | 4%
CCN(Cc1ccccc1)C(=O)CN1C(=O)COc2ccc(S(=O)(=O)N(CC)CC)cc21 | nt | -9% | -4% | nt | nt | nt
O=C(Nc1ccccc1)O/N=C/c1ccncc1 | 7% | 2% | ? | 5% | 2% | 3%
CSCC[C@H](NC(=O)[C@@H]1Cc2ccccc2CN1)C(=O)Nc1ccc2c(c1)OCCO2 | ? | nt | 15µM* | ? | nt | ?
CCCOc1ccc(/C=N/NC(=S)Nc2ccccc2[N+](=O)[O-])c(O)c1 | ? | -87% | 3.4µM* | -16% | -11% | 3%
CCCCN(C)CCCNC(=O)Cn1ncc2c3ccccc3n(Cc3cc(C)ccc3C)c2c1=O | nt | ? | 1% | nt | nt | nt
